Experimental findings from PubChem BioAssay are described below.

Unmarked numbers belong to inactive results. How the calls were made is not given here.

Chain of Pantothenate synthetase (Mycobacterium tuberculosis (strain ATCC 25618 / H37Rv)) (P9WIL5 whole entry, looked up): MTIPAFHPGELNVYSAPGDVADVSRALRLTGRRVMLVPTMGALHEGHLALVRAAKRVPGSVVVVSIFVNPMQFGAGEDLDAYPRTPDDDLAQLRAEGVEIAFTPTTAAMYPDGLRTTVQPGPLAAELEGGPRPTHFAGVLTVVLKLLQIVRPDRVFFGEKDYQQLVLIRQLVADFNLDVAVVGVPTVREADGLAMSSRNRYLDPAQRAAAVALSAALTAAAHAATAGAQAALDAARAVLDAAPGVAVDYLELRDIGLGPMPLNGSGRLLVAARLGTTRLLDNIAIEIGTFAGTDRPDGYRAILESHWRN

This test addresses Pantothenate synthetase (Mycobacterium tuberculosis (strain ATCC 25618 / H37Rv)) (UniProt P9WIL5). Kind of test: Coupled enzyme confirmation of inhibitors against recombinant Mtb PanC (AID 375).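 Further: 0% = full reaction with vehicle and 100% = no enzyme background.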 The note with it: coupled enzyme assay; at 10 µM, active compounds read high.
By inhibition is commonly meant the relative decrease from the control value, in per cent. As to `CC1CCC(NC(=O)C2(C)CCC(=O)N2Cc2cccnc2)CC1` (stereo not given), the inhibition was 0%. With `COc1ccc(OC)c(S(=O)(=O)Nc2ccccc2SC)c1`, the inhibition is 3%.

Take `COc1cc(Nc2cc(C)nc3ncnn23)cc(OC)c1OC`: the inhibition was 0%. The same measure for `Cc1cc(C)n2nc(S(=O)(=O)N(C)c3ccccc3)nc2n1`: 0%; for `O=C(Nc1ccccc1C(=O)N1CCOCC1)c1ccncc1`: 0%. The same measure for `COc1cccc(C(=O)NC2=NCCS2)c1`: 0%; for `Cc1nc2cc(CO)ccc2n1C`: 4%. Regarding `CN=C(C)C1=C(O)C(C(=O)OC)C(C)(C)CC1=O` (stereo not given), the inhibition is 0%. Then `OC(CCN1CCCCC1)(c1ccccc1)C1CCCCC1` (stereo not given), with 0%; and `Cc1cc(C)cc(NC(=O)C2CCCN(c3nccc(C)n3)C2)c1` (stereo not given), with 0%.

Consider `Cc1noc(C)c1CSc1ccccc1C(=O)N1CCN(c2ccccc2)CC1`, for which the inhibition is 0%. The same measure for `CC1=C(C(=O)OCC(C)C)C(c2cc3c(cc2Br)OCO3)NC(=O)N1C` (stereo not given): 0%; for `COc1ccc(NC(=O)CN2CCCCC2)cc1`: 0%. `CC(=O)c1c(O)cc(C)n(Nc2nc(C)cc(C)n2)c1=O`: the inhibition was 0%.

On to `Cc1cc(C)n2cc(CSc3nnnn3-c3ccc(Cl)cc3)nc2n1`, for which the inhibition is 0%. The same measure for `COc1ccc2c(c1)C1(C)CC(C)(C)N2C(=O)N1c1ccccc1` (stereo not given): 4%; for `Cc1cccc(C(=O)N(C)c2nnc(-c3ccncc3)s2)c1`: 0%. `COC(=O)c1ccccc1NC(=O)c1cnc2sccn2c1=O`: the inhibition is 5%. Then `COc1ccc(-c2noc(-c3ccccc3C(=O)Nc3cccnc3)n2)cc1`, with 0%; and `CCOC(=O)c1ccccc1NC(=O)Cn1cnc2c(cnn2-c2ccc(OC)cc2)c1=O`, with 0%; and `Cc1cc(C(=O)CSc2nc3ccccc3[nH]2)c(C)n1C`, with 12%. For `COc1ccc(C2CC(c3ccc(C)cc3)Nc3ncnn32)cc1` (stereo not given), the inhibition was 0%. Then `CCCn1c(C)nc2c(c1=O)c1nc3ccccc3nc1n2CCc1ccccc1`, with 4%.

As to `O=C(Nc1ccccc1)N(O)c1ccc(Cl)cc1`, the inhibition is 4%. For the compound `NC(=O)c1cc(-c2ccccc2)nc(Oc2ccccc2)n1`, the inhibition was 1%. As for `C[C@@H]1C[C@H]2[C@@H]3CCC4=CC(=O)C=C[C@]4(C)[C@@]3(F)[C@@H](O)C[C@]2(C)[C@H]1C(=O)CO`, the inhibition was 1%. The same measure for `COc1ccc(C2=NOC(C(=O)NCCCN3CCOCC3)C2)cc1` (stereo not given): 5%; for `CCOC(=O)CSc1nnc(CNC(=O)c2cccs2)n1-c1cc(OC)ccc1OC`: 1%; for `CCOC(=O)CSc1nc2ccccc2c(=O)n1NC(=O)c1ccccc1`: 1%. Take `CCOc1ccc(C2C(C#N)=C(N)Oc3cc(C)n(Cc4ccco4)c(=O)c32)cc1OC` (stereo not given): the inhibition is 2%.

Turning to `CCCCc1ccc(NC(=O)N[C@H](C(=O)O)C(C)C)cc1`, the inhibition was 1%. Regarding `Cc1nn(-c2ccccc2)c2[nH]c(C(F)(F)F)cc(=O)c12`, the inhibition is 1%. Turning to `COc1ccc(OC)c(C2CC(=O)NC(SC)=C2C#N)c1` (stereo not given), the inhibition is 5%. For `COC(=O)c1ccc(-c2nn(C)c(=O)c3ccccc23)cc1`, the inhibition is 0%. Take `CN(C)S(=O)(=O)c1ccc(C(=O)NCc2cccs2)cc1`: the inhibition is 4%. The same measure for `O=C(Nc1ccc(F)cc1F)NC1CC(=O)N(Cc2ccccc2)C1` (stereo not given): 1%.

With `COc1cc(NC(=O)C2CCCN2S(=O)(=O)c2cccc3cccnc23)cc(OC)c1OC` (stereo not given), the inhibition is 0%. The same measure for `COc1cccc(-c2nnc(SCC(N)=O)n2-c2ccc(Cl)cc2)c1`: 0%; for `CCCn1nc(NC(=O)c2cccs2)c2cc3cc(OC)ccc3nc21`: 0%; for `CCOC(=O)c1sc(NC(=O)c2c(C)nn(Cc3ccccc3)c2C)cc1C`: 0%.
